# Laboratory results reported in PubChem BioAssay (NCI).
# The panel holds about 83,000 compounds, 20% with a hit somewhere; the sample as a whole holds those more often.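 Note: values are percent growth. 100 is the growth of untreated cells, values between 100 and 0 indicate rising inhibition; between -100 and 0 indicates cell death.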 Values without a mark were called inactive. Activity calls are given as the source filed them. How the source made its calls: active means growth percent below 10; inactive means the rest.
# System: SK-MEL-5 melanoma
# Test: NCI-60 one-dose screen, 48 h (100 = growth as untreated, 0 = no growth, -100 = all killed)
# Conditions: 10 µM unless noted
row,Compound,growth
1,NC(=O)c1c(NC(=O)c2ccc(Cl)cc2)sc2c1CCC(=O)C2,99.1%
2,Nc1c(C(=O)Nc2cccc3ncccc23)sc2nc3c(cc12)C(=O)CCC3,30.3%
3,CCOC(=O)c1cn2ncnc(Oc3ccc(NC(=O)NC4CC4)c(F)c3)c2c1C,94.9%
4,CCOC(=O)c1c2c(n3c1NCC3)-c1ccccc1C2=O,93.3%
5,CCCC(O)Cn1ncc(C(=O)OCC)c1NC(=O)NCc1cccc(F)c1 (centres undefined),101%
6,O=C(CCC(=O)c1nc2ncccc2[nH]1)NN1C(=O)CSC1c1ccc(Cl)cc1 (centres undefined),104%
7,COc1ccc2nc(Cl)c(/C=C/C(=O)c3ccc(NC(=O)CSc4nnc(-c5ccc(Cl)c(Cl)c5)n4-c4ccccc4)cc3)cc2c1,94.5%
8,CS(=O)(=O)Nc1cncc(-c2ccc3ncnc(Nc4ccc(F)c(Cl)c4)c3c2)c1,-50.1% (active)
9,Cc1ccc(-c2nc(C#N)c(S(=O)(=O)NCCO)o2)cc1,75%
10,O=C1OCC2=C1C(c1cccc(C(F)(F)F)c1)c1cc3c(cc1N2CCO)OCO3 (centres undefined),20%
11,Cc1[nH]c(C(=O)Nc2cccc(OC3CCNCC3)c2)c(Cl)c1Cl,85.5%
12,O=C1/C(=C/c2ccc(Br)cc2)COc2ccc(O)c(O)c21,29.8%
13,CCN1C(=S)N(CC)C2C1NC(=S)N2/N=C/C=C/c1ccccc1OC (centres undefined),17.3%
14,COc1cc(-c2nc3occn3c2-c2ccnc(NCCCNS(=O)(=O)c3ccccc3)n2)ccc1F,-22.4% (active)
15,O=C(O)c1cccc(N/C=C/C(=O)c2cc3cc(Br)ccc3oc2=O)c1,97.7%
16,N#Cc1c(Nc2ccc(F)cc2)n[nH]c1-c1cccs1,97.1%
17,COc1ccc(C2C(C#N)=C(N)Oc3c2sc2c(Br)cccc32)cc1 (centres undefined),29.3%
18,CCNc1nc(-c2ccc(F)cc2)c(C#N)c(=O)n1C,57.3%
19,CC12CCC(/C(=C/NNc3ccc([N+](=O)[O-])cc3[N+](=O)[O-])C1=O)C2(C)C (centres undefined),65.5%
20,S=c1[nH]c2cc(Cl)ccc2o1,99%

row,Compound,growth
1,COc1cc2c3c(c1O)-c1ccccc1[C@@H]1OC(=O)N(CC2)[C@H]31,96.1%
2,CC(C)CSc1oc(-c2ccccc2)nc1S(=O)(=O)c1ccccc1,90.7%
3,C#CCOc1cccc(-c2ncc3cc(NC(=O)CCl)ccc3n2)c1,-65.2% (active)
4,Cn1c(=O)c2c(nc(NC3=NS(=O)(=O)c4ccccc43)n2Cc2ccccc2)n(C)c1=O,99.4%
5,COc1cc2c(c(OC)c1OC)C(=O)CC(c1cccc(NC(=O)c3ccccc3Br)c1)O2 (centres undefined),86.1%
6,CC(C)(CO)N(CCO)CCO,97.1%
7,CC(=O)c1c(Nc2ccc(F)c(F)c2F)[nH]c2c(F)cc(F)cc2c1=O,-75.8% (active)
8,C#CCOc1ccc2ncnc(Nc3cccc(NC(=O)CCl)c3)c2c1,68.3%
9,COc1ccc(/C=C/C(=O)c2ccc(NC(=O)CSc3nnc(-c4cc(-c5ccccc5)nc5ccccc45)n3-c3ccccc3)cc2)cc1,97.5%
10,CCn1cc(C2=C(c3cn(C)c4ncccc34)C(=O)NC2=O)c2cccnc21,86.3%
11,NNC(=S)N/N=C/c1ccccn1,30.2%
12,Cc1ccc2nc(Cl)c(Cn3nnnc3SCc3ccccc3)cc2c1,93%
13,Clc1nn2c(Cn3cnc4c(NCc5ccccc5)ncnc43)nnc2c2ccccc12,58.6%
14,CN(C)c1ccc(/C=C2/C=C(c3ccccc3)OC2=O)cc1,87%
15,O=C(CN1C(=O)NC2NC(=O)NC21)N/N=C/c1ccc(Cl)cc1Cl (centres undefined),99.5%
16,COc1cccc(Nc2ccnc3[nH]c4ccc([N+](=O)[O-])cc4c23)c1,38.7%
17,COc1ccc(C/C(C)=C(/c2ccc(OCCN3CCCCCC3)cc2)c2ccc(OC(=O)NCc3ccccc3)cc2)cc1,91.2%
18,O=C(O)C1CN(c2cccc(Cl)c2)N(c2cccc(Cl)c2)C1=O (centres undefined),98%
19,CN(C)c1ccc(/C=C/C(=O)c2ccc(Nc3nc(Nc4ccc(F)cc4)nc(Nc4ccc(Cl)cc4)n3)cc2)cc1,50.2%
20,COC(=O)c1nc(-c2ccccc2)oc1S(=O)(=O)N1CCC(C(N)=O)CC1,81.6%

# System: UACC-62 melanoma
# Test: as above
# Conditions: 10 µM unless noted
row,Compound,growth
1,CCOC(=O)c1cn2ncnc(Oc3ccc(NC(=O)NC4CC4)c(F)c3)c2c1C,86.9%
2,Cc1[nH]c(C(=O)Nc2cccc(OC3CCNCC3)c2)c(Cl)c1Cl,-55.7% (active)
3,O=C1/C(=C/c2ccc(Br)cc2)COc2ccc(O)c(O)c21,-14.2% (active)
4,COc1cc(-c2nc3occn3c2-c2ccnc(NCCCNS(=O)(=O)c3ccccc3)n2)ccc1F,4.35% (active)
5,N#Cc1c(Nc2ccc(F)cc2)n[nH]c1-c1cccs1,76.9%
6,COc1ccc(C2C(C#N)=C(N)Oc3c2sc2c(Br)cccc32)cc1 (centres undefined),10.6%
7,CCNc1nc(-c2ccc(F)cc2)c(C#N)c(=O)n1C,44%
8,COc1cc2c3c(c1O)-c1ccccc1[C@@H]1OC(=O)N(CC2)[C@H]31,90.1%
9,Cn1c(=O)c2c(nc(NC3=NS(=O)(=O)c4ccccc43)n2Cc2ccccc2)n(C)c1=O,91.5%
10,COc1ccc(/C=C/C(=O)c2ccc(NC(=O)CSc3nnc(-c4cc(-c5ccccc5)nc5ccccc45)n3-c3ccccc3)cc2)cc1,87.3%
11,CCn1cc(C2=C(c3cn(C)c4ncccc34)C(=O)NC2=O)c2cccnc21,70%
12,Cc1ccc2nc(Cl)c(Cn3nnnc3SCc3ccccc3)cc2c1,83.7%
13,CN(C)c1ccc(/C=C2/C=C(c3ccccc3)OC2=O)cc1,92.6%
14,COc1ccc(C/C(C)=C(/c2ccc(OCCN3CCCCCC3)cc2)c2ccc(OC(=O)NCc3ccccc3)cc2)cc1,88.8%
